Hit rate of the full screen: of about 39,000 compounds, about 3,300 (8.5%) were called active. For the sample, actives were picked, then their nearest neighbours and some compounds at random.

The source of these data is the antibiotic and cytotoxicity screens of Wong et al. (2023).

For the experiment, the system named is HepG2. As to the kind of experiment: cytotoxicity call (relative viability < 0.9). The conditions noted are these: 10 µM.
Turning to `C[C@@H]1CN([C@@H](C)CO)C(=O)c2cc(NC(=O)Nc3ccccc3)ccc2O[C@@H](C)CCCCO[C@H]1CN(C)Cc1ccc2c(c1)OCO2`, the cytotoxicity call was “inactive”.
In the case of `C[C@@H]1CN([C@H](C)CO)S(=O)(=O)c2ccc(C#Cc3cccnc3)cc2O[C@H]1CN(C)C(=O)CN(C)C`, the cytotoxicity call is “inactive”.
In the case of `O=C1C=CC(=O)N1c1ccc(O)cc1`, the cytotoxicity call is “active”.
As to `C[C@@H]1CCCCO[C@H](CN(C)Cc2ccc(C(=O)O)cc2)[C@H](C)CN([C@H](C)CO)C(=O)c2cc(NS(=O)(=O)c3ccc(Cl)cc3)ccc2O1`, the cytotoxicity call was “inactive”.
As to `CC(C)(C)OC(=O)C[C@H]1CC=CC[C@@H](CC(=O)N[C@@H](CO)Cc2ccccc2)C(=O)N[C@@H](C(C)(C)C)COC1=O`, the cytotoxicity call is “inactive”.
For the compound `COc1cccc(S(=O)(=O)N(C)C[C@H]2OCc3cnnn3CCCC(=O)N([C@@H](C)CO)C[C@H]2C)c1`, the cytotoxicity call is “inactive”.
The same measure for `O=c1c(O)c(-c2cc(O)c(O)c(O)c2)oc2cc(O)cc(O)c12`: “inactive”; for `Cc1noc(C)c1S(=O)(=O)Nc1ccc2c(c1)CC(=O)N([C@@H](C)CO)C[C@H](C)[C@@H](CN(C)Cc1ccc(Oc3ccccc3)cc1)O2`: “inactive”.
For the compound `C[C@H]1CN([C@@H](C)CO)C(=O)Cc2cc(NC(=O)Nc3ccc(F)cc3)ccc2O[C@@H]1CN(C)Cc1ccc(Oc2ccccc2)cc1`, the cytotoxicity call was “active”.
Consider `C[C@H](CO)N1C[C@H](C)[C@@H](CN(C)Cc2ccccc2)Oc2ccc(NC(=O)Nc3ccc(C(F)(F)F)cc3)cc2C1=O`, for which the cytotoxicity call is “active”.
The same measure for `Cl.NCCCCC(N)C(=O)O` (stereo not drawn): “inactive”.
`COc1ccc(S(=O)(=O)Nc2ccc3c(c2)C(=O)N([C@@H](C)CO)C[C@@H](C)[C@@H](CN(C)CC2CCCCC2)OCCCC[C@@H](C)O3)cc1`: the cytotoxicity call is “active”.
Consider `COc1c(N2CC3CCCNC3C2)c(F)cc2c(=O)c(C(=O)O)cn(C3CC3)c12.Cl` (stereo not drawn), for which the cytotoxicity call is “inactive”.
Then `O=C(C[C@H]1CC[C@H]2[C@@H](COC[C@@H](O)CN2S(=O)(=O)c2ccc(F)cc2)O1)N1CCc2ccccc2C1`, with “inactive”; and `O=C(C[C@H]1CC[C@@H]2[C@H](COC[C@H](O)CN2C(=O)c2cccnc2)O1)NCc1ccc(-c2ccccc2)cc1`, with “inactive”.
Consider `C[C@H]1CN([C@@H](C)CO)S(=O)(=O)c2ccc(Br)cc2O[C@H]1CN(C)C(=O)Cc1ccccc1`, for which the cytotoxicity call was “active”.
For `C[C@H]1CCCCO[C@H](CN(C)C(=O)CCC(F)(F)F)[C@@H](C)CN([C@@H](C)CO)C(=O)c2cc(NS(=O)(=O)c3ccc(F)cc3)ccc2O1`, the cytotoxicity call is “inactive”.
Consider `C[C@@H]1CCCCO[C@H](CN(C)C(=O)C2CCCCC2)[C@H](C)CN([C@@H](C)CO)C(=O)c2cc(NC(=O)Nc3ccc(F)cc3)ccc2O1`, for which the cytotoxicity call was “inactive”.
Turning to `CN1CCN(C(=O)C[C@@H]2C=C[C@@H](NC(=O)Nc3ccccc3F)[C@@H](CO)O2)CC1`, the cytotoxicity call is “inactive”.
For `C[C@@H]1CN([C@H](C)CO)C(=O)c2cc(NS(=O)(=O)c3cccs3)ccc2O[C@@H](C)CCCCO[C@@H]1CN(C)CC1CCCCC1`, the cytotoxicity call is “inactive”.
With `Cc1cccc(CO)n1`, the cytotoxicity call was “inactive”.
Regarding `C[C@@H]1CN([C@H](C)CO)C(=O)c2cc(NC(=O)Nc3ccccc3)ccc2O[C@@H]1CN(C)CC1CCCCC1`, the cytotoxicity call was “inactive”.
Regarding `C[C@@H]1CCCCO[C@H](CN(C)S(=O)(=O)c2ccc(F)cc2)[C@@H](C)CN([C@H](C)CO)C(=O)c2cc(NC(=O)Nc3ccc(F)cc3)ccc2O1`, the cytotoxicity call is “inactive”.
Then `COCC#Cc1ccc2c(c1)O[C@H](CN(C)C(=O)Nc1ccc(OC)cc1)[C@H](C)CN([C@H](C)CO)S2(=O)=O`, with “inactive”; and `C[C@H](CO)N1C[C@H](C)[C@H](CN(C)Cc2ccc(C(=O)O)cc2)Oc2ccc(NC(=O)Nc3ccc(C(F)(F)F)cc3)cc2C1=O`, with “inactive”.
For the compound `O=C(Nc1ccccc1)N1c2ccccc2CCc2ccccc21`, the cytotoxicity call is “inactive”.
Then `C[C@@H]1CN([C@@H](C)CO)C(=O)c2cccc(NS(=O)(=O)c3cn(C)cn3)c2O[C@@H]1CN(C)Cc1ccc(C(=O)O)cc1`, with “inactive”; and `Cc1noc(C)c1S(=O)(=O)N(C)C[C@H]1Oc2ccc(NC(=O)Nc3ccc4c(c3)OCO4)cc2C(=O)N([C@@H](C)CO)C[C@H]1C`, with “inactive”; and `C[C@@H]1CN([C@@H](C)CO)C(=O)c2cc(C3=CCCC3)cnc2O[C@H]1CN(C)S(=O)(=O)c1cn(C)cn1`, with “inactive”.
The same measure for `CO[C@@H]1CN(C)C(=O)c2cc(NS(=O)(=O)c3cn(C)cn3)ccc2OC[C@@H](C)N(CC2CC2)C[C@H]1C`: “inactive”; for `CC(C)NC(=O)Nc1ccc2c(c1)C(=O)N([C@H](C)CO)C[C@H](C)[C@H](CN(C)Cc1ccc(C(F)(F)F)cc1)OCCCC[C@H](C)O2`: “inactive”.
Then `C[C@@H]1CCCCO[C@@H](CN(C)C(=O)c2ccccc2)[C@H](C)CN([C@H](C)CO)C(=O)c2cc(NC(=O)Nc3ccc4c(c3)OCO4)ccc2O1`, with “inactive”; and `COC(=O)[C@@H](O)c1ccccc1`, with “inactive”; and `Nc1ncnc2c1c(I)cn2[C@H]1O[C@@H](CO)[C@@H](O)[C@@H]1O`, with “active”.
With `C[C@@H]1CN([C@@H](C)CO)C(=O)c2cc(NC(=O)Nc3ccc4c(c3)OCO4)ccc2O[C@@H](C)CCCCO[C@@H]1CN(C)Cc1ccccc1`, the cytotoxicity call is “active”.
Take `CO[C@H]1CN(C)C(=O)c2cc(NC(=O)c3ccccc3)ccc2OC[C@@H](C)N(C(=O)CN(C)C)C[C@H]1C`: the cytotoxicity call is “inactive”.
Then `Cc1ccc(OC(=O)n2c3ccccc3c3ccccc32)cc1`, with “inactive”; and `C[C@H]1CCCCO[C@@H](CN(C)C(=O)Nc2ccc(C(F)(F)F)cc2)[C@@H](C)CN([C@@H](C)CO)C(=O)c2cc(NC(=O)CCC(F)(F)F)ccc2O1`, with “inactive”; and `C[C@@H]1CN([C@H](C)CO)C(=O)c2cccc(NC(=O)c3nc4ccccc4s3)c2O[C@H]1CN(C)C(=O)Nc1ccc(F)cc1`, with “inactive”.
Then `Cc1ccc(S(=O)(=O)N(c2cccc(-n3cc(CCC(=O)NO)nn3)c2)S(=O)(=O)c2ccc(C)cc2)cc1`, with “active”.
The same measure for `C[C@H](CO)N1C[C@H](C)[C@H](CN(C)Cc2ccc(Oc3ccccc3)cc2)Oc2ccc(NC(=O)Nc3ccc4c(c3)OCO4)cc2C1=O`: “inactive”.
On to `C[C@@H]1CCCCO[C@@H](CN(C)C(=O)NC2CCCCC2)[C@H](C)CN([C@@H](C)CO)C(=O)c2cc(NC(=O)NC3CCCCC3)ccc2O1`, for which the cytotoxicity call was “inactive”.
`Cn1cnc(S(=O)(=O)N2CC[C@@H](O)[C@@H]2Cc2cnn(C)c2)c1`: the cytotoxicity call was “inactive”.
In the case of `CC(C)NC(=O)Nc1ccc2c(c1)C(=O)N([C@H](C)CO)C[C@@H](C)[C@H](CN(C)Cc1ccc(C(F)(F)F)cc1)OCCCC[C@H](C)O2`, the cytotoxicity call is “active”.
Then `C[C@H](CO)N1C[C@H](C)[C@H](CN(C)C(=O)Nc2ccc(C(F)(F)F)cc2)Oc2ccc(NC(=O)Nc3ccc(F)cc3)cc2CC1=O`, with “inactive”.
With `COc1ccc2c3c([nH]c2c1)[C@H](CO)N(C[C@]13CCN(CC1)Cc1ccccc1)C(=O)CN1CCOCC1`, the cytotoxicity call is “active”.
With `O=C(Nc1cccc2cccnc12)[C@@H]1[C@H](c2ccc(-c3ccccc3)cc2)CC(=O)N1C(=O)OCc1ccccc1`, the cytotoxicity call was “inactive”.
`C=CCN(Cc1ccccc1)C(=O)[C@@H]1N(c2c(Cl)cccc2CO)C(=O)[C@@H]2[C@H](C(=O)O)[C@@H]3C=C[C@@]21O3`: the cytotoxicity call is “inactive”.
Turning to `C[C@@H]1CN([C@@H](C)CO)C(=O)c2cc(NC(=O)NC3CCCCC3)ccc2O[C@H]1CN(C)Cc1ccc(Cl)c(Cl)c1`, the cytotoxicity call was “inactive”.
Take `C[C@@H]1CN([C@H](C)CO)C(=O)c2cc(C#CCN(C)C)cnc2O[C@H]1CN(C)Cc1ccc2c(c1)OCO2`: the cytotoxicity call was “inactive”.
Turning to `C[C@H]1CCCCO[C@H](CN(C)Cc2ccc(C(=O)O)cc2)[C@@H](C)CN([C@@H](C)CO)C(=O)c2cc(NC(=O)Nc3ccc(C(F)(F)F)cc3)ccc2O1`, the cytotoxicity call was “inactive”.
As to `Cc1noc(C)c1S(=O)(=O)Nc1cccc2c1O[C@H](CN(C)S(=O)(=O)c1ccc(F)cc1)[C@@H](C)CN([C@H](C)CO)C2=O`, the cytotoxicity call is “inactive”.
The same measure for `C[C@@H]1CN([C@@H](C)CO)C(=O)c2cc(NC(=O)Cc3cn(C)c4ccccc34)ccc2O[C@H]1CN(C)S(=O)(=O)c1cn(C)cn1`: “inactive”.
